Compounds with a hit are over-represented: about 3.9% of the library has one in this group of screens.
BoNT F protease – blocks Botulinum neurotoxin F light chain protease; Multiplex microsphere protease cleavage assay, flow cytometry; inhibition, % at 10 µM; 360,000 tested, 0.22% active; in the data active means inhibition above about 35%, passing the limit was not always enough; inconclusive means no clear call, values can overlap the other calls; further: plate controls were buffer without enzyme for full effect and enzyme alone for no effect
Anthrax LF inh2 – anthrax lethal factor protease inhibition; P15917; multiplex microsphere protease cleavage assay, LF; inhibition, % at 10 µM; 360,000 tested, 0.12% active; AID 588501; further: plate controls were buffer without enzyme for full effect and enzyme alone for no effect
Target sequence (P15917 whole entry, looked up): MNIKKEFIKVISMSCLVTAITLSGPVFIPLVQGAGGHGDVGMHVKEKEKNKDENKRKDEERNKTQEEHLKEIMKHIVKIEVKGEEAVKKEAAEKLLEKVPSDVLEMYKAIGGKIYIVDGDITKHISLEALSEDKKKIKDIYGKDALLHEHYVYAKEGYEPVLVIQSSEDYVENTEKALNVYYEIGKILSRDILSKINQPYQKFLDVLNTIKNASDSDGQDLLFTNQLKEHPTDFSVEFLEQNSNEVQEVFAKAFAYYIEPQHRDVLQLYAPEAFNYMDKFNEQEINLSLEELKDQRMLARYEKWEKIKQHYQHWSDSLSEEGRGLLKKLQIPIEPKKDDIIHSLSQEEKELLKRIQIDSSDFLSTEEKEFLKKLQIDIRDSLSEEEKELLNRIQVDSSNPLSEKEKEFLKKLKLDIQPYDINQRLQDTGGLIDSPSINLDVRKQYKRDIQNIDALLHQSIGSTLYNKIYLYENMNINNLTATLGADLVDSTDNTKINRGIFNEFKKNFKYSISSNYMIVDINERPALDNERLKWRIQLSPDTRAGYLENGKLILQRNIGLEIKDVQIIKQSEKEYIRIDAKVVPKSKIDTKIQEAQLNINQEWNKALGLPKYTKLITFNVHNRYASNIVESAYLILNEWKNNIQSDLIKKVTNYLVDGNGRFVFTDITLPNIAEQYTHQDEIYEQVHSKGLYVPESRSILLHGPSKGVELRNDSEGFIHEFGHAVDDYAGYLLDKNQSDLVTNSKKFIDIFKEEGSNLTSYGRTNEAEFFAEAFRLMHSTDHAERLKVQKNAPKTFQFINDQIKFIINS
BH1578 lux ind – inducers of Vibrio cholerae quorum light production without autoinducers | V. cholerae BH1578 lux reporter, luminescence, 6 h | activation, % at 18.7 µM | 350,000 tested, 0.16% active | AID 588436; in the data active means activation mostly above about 9.7%, no sharp cut-off; inconclusive means no clear call, values can overlap the other calls; inactive means mostly below about 3.7%
MazF activator – increases E. coli MazEF RNase cleavage of RNA | P0AE70 | FAM/BHQ RNA-DNA oligo cleavage fluorescence, 5 h | activation, % at 20 µM | 350,000 tested, 0.32% active | AID 504720; in the data active means activation above about 50%
Autofluor counter – compound fluorescence in toxin protease inhibitor counterscreen | compound autofluorescence counterscreen, microsphere flow cytometry; stronger effect = higher value | fluorescence intensity (test concentration not listed) | 360,000 tested, 3.1% active; in the data active means fluorescence intensity above about 16000; inconclusive means no clear call, values can overlap the other calls
BoNT A protease – blocks Botulinum neurotoxin A light chain protease; 360,000 tested, 0.17% active; inhibition, % at 10 µM; multiplex microsphere protease substrate cleavage, flow cytometry; AID 588499; further: plate controls were buffer without enzyme for full effect and enzyme alone for no effect
Active calls of the source: *; i = inactive; ? = inconclusive; · = no result shown; + = active, no number. Unless noted, no stated cut-off is given here; in the data, active means inhibition above about 30%; inconclusive means no clear call, values can overlap the other calls; inactive means below that.

SMILES	BoNT F protease	Anthrax LF inh2	BH1578 lux ind	MazF activator	Autofluor counter	BoNT A protease
CCC(C)c1ccc(NC(=O)CC(C)=O)cc1 (stereo not given)	-3	-2	3	9	22794*	?
CCc1cc(=O)oc2c(CN3CCN(C)CC3)c(O)ccc12	8	14	0	9	3530	1
Nc1nnc(-c2ccc(F)cc2)s1	-9	3	i	-10	8383	0
COc1cccc(-n2nnc3c(=O)n(Cc4ccccc4F)cnc32)c1	-5	0	0	20	21710*	-3
COc1ccccc1CNC(=O)Nc1nnc([C@H]2C[C@H](O)[C@@H](CO)O2)s1	3	-2	i	·	3451	0
CN1/C(=C/C(=O)c2cccs2)Sc2ccccc21	-1	6	i	·	20294*	1
CCCC(=O)Nc1ccc2c(c1)nc(CN1CCN(C(C)=O)CC1)n2C	-3	-12	i	7	5805	0
Cn1ccc2c([N+](=O)[O-])cccc2c1=O	0	-1	i	-2	2580	0
Cc1ccccc1NC(=O)C1Cc2ccccc2CN1C(=O)OCc1ccccc1 (stereo not given)	-1	0	0	-2	2566	0
CCOc1ccc(C(=O)NCc2ccncc2)cc1OCC	-6	3	i	-2	4503	1
O=C(CN1CCc2ccccc2C1)Nc1ccccc1Cl	?	3	2	-3	3050	-2
CCN1CCN(c2nc3ccccc3s2)CC1	0	1	i	-12	20785*	?
O=c1cccc2n1CC1CC2CN(Cc2cccc(Cl)c2Cl)C1 (stereo not given)	-1	0	0	-4	20838*	0
COc1cc2cc(CN(CCCO)S(=O)(=O)c3ccccc3Cl)c(=O)[nH]c2cc1OC	-1	-2	1	7	10480	1
CCC(CC)C(=O)N(C)c1c(C)nc2c(OCc3ccc(F)c(F)c3)cccn12	3	-12	1	·	3743	0
Cc1cc(C)c(NC(=O)CN2CCN(C)CC2)c(C)c1	-12	-9	0	13	4630	-2
CC(C)[C@H](N)c1nnc(SCC(=O)c2ccc(Cl)cc2)o1	-9	-6	0	9	8019	-1
COc1cc(/C=C/C(=O)CC(=O)/C=C/c2ccc(O)c(OC)c2)ccc1O	-12	17	6	-35	6257	31*
O=C(N/N=C/C(Br)=C/c1ccccc1)C(O)c1ccccc1 (stereo not given)	?	-6	i	2	3143	1
COC(=O)c1cc(S(=O)(=O)NCCCN2CCCC2=O)cn1C	-4	0	i	6	5171	-1
O=C(Cn1ncc(Cl)c(Cl)c1=O)c1ccc(Cl)cc1	-6	0	i	-13	3743	0
Clc1ccccc1CNCC1CCCO1 (stereo not given)	12	-11	i	5	2851	0
Cc1cc(C)c(OCCN2CCCC2)c(Cl)c1	·	·	i	9	·	·
CCOC(=O)c1oc2ccccc2c1CSc1nnnn1-c1ccc(OC)cc1	3	0	1	9	21747*	?
COc1ccc(-n2c(-c3ccc(C)cc3)nc3ccccc3c2=O)cc1	-7	3	-1	5	5961	0
SMILES	BoNT F protease	Anthrax LF inh2	BH1578 lux ind	MazF activator	Autofluor counter	BoNT A protease
Cc1cc(C)n2c(Nc3ccc4c(c3)OCCO4)c(CCc3ccccc3)nc2n1	4	1	·	·	6031	0
Cc1ccc(NC(=O)COc2ccc(/C=N/NC(=O)CSCc3ccccc3)cc2)cc1	-1	0	i	6	22872*	0
CCOC(=O)/C(C#N)=C/C=C1/C=CC=CN1C	38*	?	0	-9	3559	2
CCC(=O)N1CCN(c2cc(N3CCCC3)c(F)cc2[N+](=O)[O-])CC1	-1	-2	i	8	3967	0
CCOc1cc(C(=O)NCc2ccncc2)cc(OCC)c1OCC	-2	-2	i	-2	19468*	1
CN(CC(=O)N1CCCC1)S(=O)(=O)c1cc(Cl)ccc1Cl	-6	0	3	-6	22425*	?
C=CCC(NC(C)c1ccccc1)c1ccco1 (stereo not given)	-3	1	0	-5	16630*	0
Cc1cccc(-n2nc3c(c2NC(=O)c2ccco2)CS(=O)C3)c1C (stereo not given)	3	0	-1	-2	3823	0
O=C(O)CCN1C(=O)c2ccc(Oc3ccc4c(c3)C(=O)N(CCC(=O)O)C4=O)cc2C1=O	0	-2	2	2	19401*	0
Cn1c(SCC(=O)N2CCCc3ccccc32)nnc1-c1cccs1	1	-4	i	9	23321*	-1
CCOC(=O)C1CCCN(C(=O)Cn2ncc3c([nH]c4ccc(C)cc43)c2=O)C1 (stereo not given)	9	-2	-2	3	4281	-1
O=C(Nc1ccc(Cl)cc1)Nn1cnnc1	?	3	0	15	3865	0
Cc1ccc(NC(=O)c2sc3ncn(CC(=O)N4CCOCC4)c(=O)c3c2C)c(Br)c1	3	-1	-2	37	4983	2
O=C1C2CC=CCC2C(=O)N1c1ccc(OCC(O)Cn2nnc3ccccc32)cc1 (stereo not given)	-9	-4	-6	-2	25583*	-5
COc1ccc(S(=O)(=O)NCCCCNS(=O)(=O)c2ccc(OC)cc2)cc1	0	-1	0	-3	6670	-1
CC(C)(C)NC(=O)CN(C(=O)Cn1nnc(-c2ccccc2F)n1)c1cccc2c1CCCC2	-2	-1	-3	-2	17013*	-1
CC(=O)Nc1nonc1NC(=O)CSc1ncn[nH]1	-5	-3	i	-1	21267*	-5
CN1C2CCC1/C(=C/c1cccn1C)C(=O)/C2=C\c1cccn1C	8	17	0	+	7871	15
O=C(Nc1cccc(Cl)c1)NC1CC2CCC(C1)N2Cc1cccs1 (stereo not given)	-4	1	0	4	4442	0
CCCCn1nnnc1C1(C)CCC(=O)N1Cc1cccc(F)c1 (stereo not given)	16	-2	·	·	5922	1
CC(C)c1ccc(CC(=O)N2CCC2(C)C(=O)NS(=O)(=O)c2cccc(OC(F)F)c2)cc1 (stereo not given)	-6	0	i	·	3498	0
O=C1CC(c2ccc(O)c(O)c2)Oc2c1ccc(O)c2O (stereo not given)	-22	-8	0	53*	4990	-2
Cc1[nH]c2ccccc2c1C1(O)C(=O)N(C(C)C)c2ccccc21 (stereo not given)	-7	-1	i	6	23898*	-1
Cc1cc(C)c2c(CN3CCN(CCO)CC3)cc(=O)oc2c1	-1	0	i	1	23234*	0
Cc1ccc(C23CC4CC(CC(NC(=O)NC(C)(C)CO)(C4)C2)C3)cc1	2	0	-7	3	22797*	1
COc1cccc(NC(=O)CSCC(=O)O)c1	0	2	i	6	17067*	-1
CSC1=N/C(=C\c2ccc(C)s2)C(=O)S1	-2	2	-1	532*	2328	0
CC(=O)OC1CC2(C)C(CCC2(O)C(C)=O)C2CCC3C(Cl)C(=O)CCC3(C)C12 (stereo not given)	-2	-4	-6	13	3379	0

Bioassay records (PubChem)
